Records with an inconclusive call do not appear. The source made the active and inactive calls. The call rests on the fitted dose curve; in most records, active means well fitted cell-killing curve with a large enough effect; inconclusive means small, poorly fitted or top-dose-only effect, or effect the other way; inactive means no such curve, though single readings can be large or run the other way.
Assays:
[1] = Quantitative High-Throughput drug screen in 47 multiple myeloma cell lines against the NCATS MIPE library collection: PCM6_Riken cell viability assay (AID 1919870); conditions: CellTiter-Glo ATP, 48 h; series mostly up to 45.8 µM; further: nearly all actives have a fitted effect of over 30% in size
In short: (§1)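 MIPE 4.0 approved/investigational drugs; 500 cells/well; 48 h 37 °C humidified 5% CO2; CTG luminescence readout; DMSO = 100%, media = 0% viability.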

[2] = Quantitative High-Throughput drug screen in 47 multiple myeloma cell lines against the NCATS MIPE library collection: RPMI8226_ATCC cell viability assay (AID 1919871); conditions: RPMI8226 myeloma viability, CellTiter-Glo ATP luminescence, 48 h; series mostly up to 45.8 µM; further: nearly all actives have a fitted effect of over 30% in size
In short: as §1

[3] = Quantitative High-Throughput drug screen in 47 multiple myeloma cell lines against the NCATS MIPE library collection: OPM2_DSMZ cell viability assay (AID 1919872); conditions: OPM2 myeloma viability, CellTiter-Glo ATP luminescence, 48 h; series mostly up to 45.8 µM; further: nearly all actives have a fitted effect of over 30% in size
In short: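 CellTiter-Glo luminescence (ATP) after 48 h compound exposure, 37C/5% CO2; 500 cells/well; MIPE 4.0 approved/investigational drugs pinned in; DMSO = 100%, media only = 0% viability.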

[4] = Quantitative High-Throughput drug screen in 47 multiple myeloma cell lines against the NCATS MIPE library collection: KMS11_JCRBsus cell viability assay (AID 1919873); conditions: KMS11 myeloma viability, CellTiter-Glo ATP luminescence, 48 h; series mostly up to 45.8 µM; further: nearly all actives have a fitted effect of over 50% in size
In short: as §1

[5] = Quantitative High-Throughput drug screen in 47 multiple myeloma cell lines against the NCATS MIPE library collection: KMS28BM_JCRB cell viability assay (AID 1919874); conditions: CellTiter-Glo ATP, 48 h; series mostly up to 45.8 µM; further: nearly all actives have a fitted effect of over 35% in size
In short: as §1

Measured: Potency
Potency means the concentration at half of the fitted maximal effect.

Cn1c(=O)c2c(ncn2CC(O)CO)n(C)c1=O (stereo not given)
inactive: all assays above

C1CCC(C(CC2CCCCN2)C2CCCCC2)CC1 (stereo not given)
active: [1] 10.5 µM | [2] 11.8 µM | [3] 23.5 µM | [4] 8.33 µM | [5] 9.35 µM

CC(C)(C#N)c1cc(Cn2cncn2)cc(C(C)(C)C#N)c1
inactive: all assays above

CC(C)C[C@H](NC(=O)[C@H](CCc1ccccc1)NC(=O)CN1CCOCC1)C(=O)N[C@@H](Cc1ccccc1)C(=O)N[C@@H](CC(C)C)C(=O)[C@@]1(C)CO1
active: [1] 0.001 µM | [2] 0.0166 µM | [3] 0.0166 µM | [4] 0.0053 µM | [5] 0.0053 µM

N[C@@H](C(=O)N[C@@H]1C(=O)N2C(C(=O)O)=C(Cl)CS[C@H]12)c1ccccc1
inactive: [1] | [2] | [3]

COC(c1ccccc1)(c1ccccc1)[C@H](Oc1nc(C)cc(C)n1)C(=O)O
inactive: all assays above

C[C@@H]1CN(c2c(F)c(N)c3c(=O)c(C(=O)O)cn(C4CC4)c3c2F)C[C@H](C)N1
inactive: all assays above

CCc1cc(C(N)=S)ccn1
inactive: all assays above

Cc1cc(NS(=O)(=O)c2ccc(N)cc2)no1
inactive: all assays above

CC1=NN(c2ccccc2)C(=O)C1
inactive: all assays above

Nc1nc(F)nc2c1ncn2[C@@H]1O[C@H](CO)[C@@H](O)[C@@H]1O
active: [1] 0.264 µM | [2] 0.418 µM | [3] 0.833 µM | [4] 0.296 µM | [5] 0.526 µM

CC(C)C1CCC(C(=O)N[C@H](Cc2ccccc2)C(=O)O)CC1 (stereo not given in full)
active: [2] 23.5 µM | [3] 0.0093 µM | [4] 16.6 µM
inactive: [1] | [5]

CCCc1cc(C(N)=S)ccn1
inactive: all assays above

O=C(O)C1CCCN(CCC=C(c2ccccc2)c2ccccc2)C1 (stereo not given)
inactive: all assays above

Nc1nc(N)nc(-c2cc(Cl)ccc2Cl)n1
inactive: [1] | [2] | [3]

NC(=O)N1c2ccccc2CC(=O)c2ccccc21
inactive: [1] | [2] | [3]

NC(=O)c1cccc(N)c1
not listed: [5]
inactive: all other assays above

O=C(O)c1cc(=O)[nH]c(=O)[nH]1
not listed: [5]
inactive: all other assays above

COc1ccccc1OCC(O)COC(N)=O (stereo not given)
inactive: [1] | [2] | [3]

Cc1nnc(C(=O)NC(C)(C)c2nc(C(=O)NCc3ccc(F)cc3)c(O)c(=O)n2C)o1
not listed: [5]
inactive: all other assays above

CCCOc1ccc(C(=O)OCCN(CC)CC)cc1N
active: [4] 14.8 µM
inactive: [1] | [2] | [3]

CCCCS(=N)(=O)CCC(N)C(=O)O (stereo not given)
active: [1] 18.7 µM
inactive: all other assays above

Cc1ccc(S(=O)(=O)N[C@@H](Cc2ccccc2)C(=O)CCl)cc1
active: [1] 11.8 µM | [2] 20.9 µM | [3] 18.7 µM | [4] 9.35 µM | [5] 11.8 µM

O=S(=O)(c1cccc2cnccc12)N1CCCNCC1
inactive: [2] | [3] | [4]
active: [1] 16.6 µM

Cn1nnc2c(C(N)=O)ncn2c1=O
not listed: [5]
inactive: all other assays above

CC(N)C12CC3CC(CC(C3)C1)C2 (stereo not given)
inactive: all assays above

COc1nc(N)nc2c1ncn2[C@@H]1O[C@H](CO)[C@@H](O)[C@@H]1O
active: [3] 0.469 µM
inactive: all other assays above

CCCCc1oc2ccc(NS(C)(=O)=O)cc2c1C(=O)c1ccc(OCCCN(CCCC)CCCC)cc1
active: [1] 11.8 µM | [2] 16.6 µM | [3] 23.5 µM | [4] 11.8 µM | [5] 13.2 µM

CCOc1cc(N)c(Cl)cc1C(=O)NCC1CN(Cc2ccc(F)cc2)CCO1 (stereo not given)
not listed: [5]
inactive: all other assays above

O=c1cc(O)c(Cl)c[nH]1
active: [1] 2.96 µM
inactive: [2]

COc1c(N2CCNC(C)C2)c(F)cc2c(=O)c(C(=O)O)cn(C3CC3)c12 (stereo not given)
inactive: all assays above

CN(C)c1ccc(C(=C2C=CC(=[N+](C)C)C=C2)c2ccc(N(C)C)cc2)cc1
active: [1] 0.0372 µM | [2] 0.0935 µM | [3] 0.166 µM | [4] 0.0264 µM | [5] 0.0743 µM

COc1cc(NS(=O)(=O)c2ccc(N)cc2)nc(OC)n1
inactive: all assays above

CCCc1nc(C)c2c(=O)[nH]c(-c3cc(S(=O)(=O)N4CCN(CC)CC4)ccc3OCC)nn12
active: [1] 5.26 µM | [2] 9.35 µM | [3] 5.9 µM | [4] 2.96 µM | [5] 3.72 µM

CS(=O)(=O)c1ccc([C@@H](O)[C@@H](CO)NC(=O)C(Cl)Cl)cc1
active: [1] 16.6 µM | [2] 2.35 µM | [4] 11.8 µM
inactive: [3]

O[C@@H](CNC[C@H](O)[C@H]1CCc2cc(F)ccc2O1)[C@@H]1CCc2cc(F)ccc2O1
active: [1] 16.6 µM | [2] 20.9 µM | [3] 18.7 µM | [4] 7.43 µM | [5] 18.7 µM

COc1cc(NCc2ccc3nc(N)nc(N)c3c2C)cc(OC)c1OC
active: [1] 4.69 µM | [2] 16.6 µM | [3] 18.7 µM | [4] 2.64 µM | [5] 20.9 µM

CCn1cc(C(=O)O)c(=O)c2cc(F)c(N3CCNCC3)cc21
inactive: all assays above

Cc1oc(=O)oc1CN1CCN(c2cc3c(cc2F)c(=O)c(C(=O)O)c2n3C(C)S2)CC1 (stereo not given)
not listed: [3]
inactive: all other assays above

COc1cc2nc(N3CCCN(C)CC3)nc(NC3CCN(Cc4ccccc4)CC3)c2cc1OC
active: [1] 3.72 µM | [2] 9.35 µM | [3] 7.43 µM | [4] 4.69 µM | [5] 10.5 µM

CC(=O)Oc1ccccc1C(=O)Nc1ncc([N+](=O)[O-])s1
active: [1] 27 µM | [2] 19.1 µM | [4] 17.1 µM

Cc1ccnc2c1NC(=O)c1cccnc1N2C1CC1
active: [1] 26.4 µM
inactive: all other assays above

Oc1c(Cl)cc(Cl)c2cccnc12
active: [1] 9.35 µM | [2] 18.7 µM | [3] 26.4 µM | [4] 18.7 µM | [5] 16.6 µM

NCCCC(O)(P(=O)(O)O)P(=O)(O)O
inactive: [2] | [3]
active: [1] 9.35 µM | [5] 14.8 µM

CN1CCN(c2c(F)cc3c(=O)c(C(=O)O)cn4c3c2OCN4C)CC1
inactive: all assays above

CC1CC2C3CCC4=CC(=O)C=C[C@]4(C)[C@@]3(F)[C@@H](O)C[C@]2(C)[C@@]1(O)C(=O)CO (stereo not given in full)
active: [1] 0.118 µM | [2] 0.0296 µM
inactive: [3] | [5]

Cc1onc(-c2ccccc2Cl)c1C(=O)N[C@@H]1C(=O)N2[C@@H]1SC(C)(C)[C@@H]2C(=O)O
inactive: all assays above

Cc1noc(NS(=O)(=O)c2ccc(N)cc2)c1C
inactive: all assays above

CCC(=O)O[C@]1(C(=O)CCl)[C@@H](C)C[C@H]2[C@@H]3CCC4=CC(=O)C=C[C@]4(C)[C@@]3(F)[C@@H](O)C[C@@]21C
active: [2] 0.0059 µM
inactive: [1] | [3] | [5]

NC1(c2ccc(-c3nc4ccn5c(=O)[nH]nc5c4cc3-c3ccccc3)cc2)CCC1
active: [1] 1.66 µM | [2] 1.05 µM | [4] 5.26 µM | [5] 9.35 µM

CCn1cc(C(=O)O)c(=O)c2cc(F)c(N3CCNCC3)nc21
not listed: [4]
inactive: all other assays above

CCCN[C@H]1CCc2nc(N)sc2C1
inactive: all assays above

CCOC(=O)[C@H](CCc1ccccc1)N[C@H]1CS[C@H](c2cccs2)CN(CC(=O)O)C1=O
active: [1] 1.05 µM | [2] 16.6 µM | [4] 1.66 µM | [5] 0.59 µM

O=C(O)c1cn(C2CC2)c2cc(N3CCNCC3)c(F)cc2c1=O
inactive: all assays above

CNCC[C@H](Oc1cccc2ccccc12)c1cccs1
active: [1] 3.72 µM | [2] 23.5 µM | [4] 26.4 µM | [5] 26.4 µM

CCOC(=O)[C@H](CCc1ccccc1)N[C@H]1CCc2ccccc2N(CC(=O)O)C1=O
active: [1] 20.9 µM | [2] 18.7 µM | [4] 8.33 µM | [5] 18.7 µM

CC(C)(C)NC(=O)[C@H]1CC[C@H]2[C@@H]3CC[C@H]4NC(=O)C=C[C@]4(C)[C@H]3CC[C@]12C
active: [1] 0.59 µM
inactive: all other assays above

CCN(CC)CCn1c(=O)c(Cc2ccc(OC)cc2)nc2ccccc21
inactive: all assays above

OCc1ccc(-c2nn(Cc3ccccc3)c3ccccc23)o1
active: [2] 4.18 µM
inactive: all other assays above

S=P(N1CC1)(N1CC1)N1CC1
inactive: all assays above

CNS(=O)(=O)Cc1ccc2[nH]cc(CCN(C)C)c2c1
inactive: all assays above
